Compounds with a hit are over-represented: about 1.4% of the library has one in this group of screens.
AMA1 RON2 block – qHTS for Inhibitors of AMA1-RON; Towards Development of Antimalarial Drug Lead: Primary Screen. Potency, µM (highest dose often 58.2 µM), for the others: at the highest dose activity change, negative = inhibition, most hits filed as inhibitors. Plasmodium falciparum AMA1 (3D7) - RON2 peptide interaction. AID 720542, 2013. 360,000 tested, 0.2% active. AlphaScreen AMA1-biotinylated RON2 peptide binding;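 note: 0% = vehicle wells and -100% = peptide control; nearly all actives have a fitted effect of over 45% in size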
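AMA1 (3D7) with his tag at 25 nM final met compounds first, then biotinylated RON2 peptide at 25 nM; detection used donor plus acceptor beads, 10 µg/mL apiece, read by AlphaScreen after 30 min at room temperature.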
Vaccinia mCherry – qHTS for Stage-Specific Inhibitors of Vaccinia Orthopoxvirus: mCherry Reporter Primary qHTS; AID 720579, 2013; 310,000 tested, 0.63% active; Vaccinia virus mCherry reporter infection, fluorescence; Potency, µM (top dose mostly 36.5 µM), for the others: top-dose activity change, negative = inhibition, most hits filed as inhibitors; calls by dose curve; tested in A549 cells; note: % is set by controls: 0 for no effect and ±100 for the full control effect; nearly all actives have a fitted effect of over 35% in size
AmpC inh detg – qHTS Inhibitors of AmpC Beta-Lactamase (assay with detergent) | AmpC hydrolysis of nitrocefin, absorbance 480 nm, 0.01% Triton | Potency, µM (doses to about 114 µM), without a hit: at the top dose activity change, negative = inhibition, hits mostly inhibitors | 370,000 tested, 0.041% active;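 note: 0% = no-compound wells and -100% = no-enzyme wells; nearly all actives have a fitted effect of over 25% in size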
Target sequence (P00811 whole entry, looked up): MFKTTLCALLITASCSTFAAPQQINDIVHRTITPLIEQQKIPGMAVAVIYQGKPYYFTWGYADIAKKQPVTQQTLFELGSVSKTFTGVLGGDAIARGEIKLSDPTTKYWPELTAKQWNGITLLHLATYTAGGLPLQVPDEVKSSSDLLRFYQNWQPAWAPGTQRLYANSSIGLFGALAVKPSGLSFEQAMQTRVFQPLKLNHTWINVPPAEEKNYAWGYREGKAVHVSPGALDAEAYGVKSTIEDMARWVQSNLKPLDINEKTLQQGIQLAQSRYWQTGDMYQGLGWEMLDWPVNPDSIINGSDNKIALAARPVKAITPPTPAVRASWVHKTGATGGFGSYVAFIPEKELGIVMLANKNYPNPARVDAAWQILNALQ
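AmpC (5.3 nM in the dispensed reagent) in 20 mM phosphate pH 7.0 with 0.01% (detergent screen) or 0.0001% Triton X-100 was preincubated with compounds for 15 min at room temperature. Nitrocefin was then added from an 800 uM solution, and hydrolysis was followed at 480 nm.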
AmpC inh no detg – qHTS Inhibitors of AmpC Beta-Lactamase (assay without detergent); 330,000 tested, 0.52% active; AmpC nitrocefin hydrolysis, absorbance 480 nm, 0.0001% Triton; P00811; AID 485341, 2010; Potency, µM (series often up to 57.1 µM), without a hit: top-dose activity change, negative = inhibition, hits mostly inhibitors;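 note: plate controls were no compound for no effect and no enzyme for full effect; nearly all actives have a fitted effect of over 20% in size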
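20 mM phosphate pH 7.0 + 0.01% (detergent screen) or 0.0001% Triton X-100; 5.3 nM AmpC reagent; cpd preinc 15 min RT; nitrocefin (800 uM stock) to start; A480 q20 s × 4 min; Activity was normalised to no-enzyme and no-compound control wells.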
Vaccinia Venus – qHTS for Stage-Specific Inhibitors of Vaccinia Orthopoxvirus: Venus Reporter Primary qHTS | 330,000 tested, 0.46% active | Vaccinia virus Venus reporter expression, fluorescence | AID 720580, 2013 | Potency, µM (doses to about 36.5 µM), for inactives: at the top dose activity change, negative = inhibition, usual class: inhibitors; calls by dose curve; tested in A549 cells; note: % is set by controls: 0 for no effect and ±100 for the full control effect; nearly all actives have a fitted effect of over 30% in size
SARS PLP yeast – qHTS of Yeast-based Assay for SARS-CoV PLP; S. cerevisiae expressing SARS-CoV PLpro, growth rescue; Potency, µM (highest dose often 32.9 µM), for inactives: at the highest dose activity, positive = growth rescue, actives largely listed as activators; 330,000 tested, 0.19% active; AID 485353, 2010; calls by dose curve; note: 0% is about no effect; nearly all actives have a fitted effect of over 55% in size
Numbers without * were called inactive; [ ] = dose if it differs, or a comment. Unless noted, calls come from the whole dose curve; as a rule, active = well fitted curve in the direction sought with a large enough effect; inconclusive = small, poorly fitted or top-dose-only effect, or another doubt; inactive = no such curve, though single readings can be large; an effect the other way counts as inactive or inconclusive. Potency is the fitted concentration of half-maximal effect.

Results for CCN(Cc1ccccc1)C(=O)Cn1cc2c(n1)CCCC2 ?
AMA1 RON2 block: -3%; Vaccinia mCherry: -3%; AmpC inh detg: -15%; AmpC inh no detg: 4.5µM*; Vaccinia Venus: -3%; SARS PLP yeast: 3%

How did COc1ccc(C(c2oc(CO)cc(=O)c2O)c2oc(CO)cc(=O)c2O)cc1OC do in these assays?
AMA1 RON2 block: 4%; Vaccinia mCherry: inactive; AmpC inh detg: -6%; AmpC inh no detg: 1%; Vaccinia Venus: -4%; SARS PLP yeast: 7.9µM*

What do the screens show for `O=c1c2ccccc2c(-c2cccc(C(F)(F)F)c2)nn1-c1ccccc1`?
AMA1 RON2 block: 1%; Vaccinia mCherry: -12%; AmpC inh detg: 0%; AmpC inh no detg: -3%; Vaccinia Venus: -13%; SARS PLP yeast: 1%

How did CC(NS(=O)(=O)OCC(Cl)(Cl)Cl)c1ccc(C(C)(C)C)cc1 (stereo not drawn) do in these assays?
AMA1 RON2 block: 99%; Vaccinia mCherry: 11µM*; AmpC inh detg: -12%; AmpC inh no detg: -37%; Vaccinia Venus: 20µM*; SARS PLP yeast: -17%

How did COc1ccc(C)cc1NC(=O)c1ccc(NS(=O)(=O)c2cccc3cccnc23)cc1 do in these assays?
AMA1 RON2 block: 31%; Vaccinia mCherry: inconclusive; AmpC inh detg: -4%; AmpC inh no detg: -20%; Vaccinia Venus: -13%; SARS PLP yeast: -2%

How did CCC(C)NC(=O)C(Cc1ccccc1)n1cccc1 (stereo not drawn) do in these assays?
AMA1 RON2 block: -12%; Vaccinia mCherry: -10%; AmpC inh detg: inconclusive; AmpC inh no detg: 0.5µM*; Vaccinia Venus: -14%; SARS PLP yeast: -8%

How did C=CC[C@H](CC(=O)N(CCO)Cc1ccccc1)C(=O)NC[C@H](OC(=O)[C@@H](CC=C)Cc1ccc(F)cc1)c1ccccc1 do in these assays?
AMA1 RON2 block: -6%; Vaccinia mCherry: inconclusive; AmpC inh no detg: 191%; Vaccinia Venus: 11µM*; SARS PLP yeast: -38%

What do the screens show for `O=C(NCC1CCCO1)/C(=C\c1cccc([N+](=O)[O-])c1)NC(=O)c1ccccc1` (stereo not drawn)?
AMA1 RON2 block: 0%; Vaccinia mCherry: -10%; AmpC inh detg: 2%; AmpC inh no detg: -13%; Vaccinia Venus: -5%; SARS PLP yeast: 2%

How did Cc1cc2[nH]c(=O)c(=O)[nH]c2cc1S(=O)(=O)N1CCN(c2cccc(C(F)(F)F)c2)CC1 do in these assays?
AMA1 RON2 block: 5%; Vaccinia mCherry: 1%; AmpC inh detg: -9%; AmpC inh no detg: 3.2µM*; Vaccinia Venus: 4%; SARS PLP yeast: -4%

What do the screens show for `Cc1ccc2nc(NC(=O)Cn3cc4c(n3)CCCCC4)sc2c1`?
AMA1 RON2 block: 22%; Vaccinia mCherry: inactive; AmpC inh detg: inconclusive; AmpC inh no detg: 2.8µM*; Vaccinia Venus: -5%; SARS PLP yeast: 4%

Results for CCOc1ccc(N(CC(=O)Nc2cccc(OC)c2)S(=O)(=O)c2c(C)noc2C)cc1 ?
AMA1 RON2 block: -4%; Vaccinia mCherry: inactive; AmpC inh detg: inconclusive; AmpC inh no detg: 18µM*; Vaccinia Venus: -12%; SARS PLP yeast: -6%

Results for CC1(C(=O)O)NCCc2cc(O)c(O)cc21 (stereo not drawn) ?
Vaccinia mCherry: -12%; Vaccinia Venus: -9%

Results for O=C(CSCc1cccc(Br)c1)N=Nc1c(O)[nH]c2ccccc12 ?
AMA1 RON2 block: 3%; AmpC inh detg: inconclusive; AmpC inh no detg: -12%; SARS PLP yeast: -18%

Results for Cc1ccc2c(C(=O)CNc3nccs3)c[nH]c2c1 ?
Vaccinia mCherry: -14%; Vaccinia Venus: -13%

What do the screens show for `COC(=O)C1C(O)CC[C@H]2CN3CCc4c([nH]c5ccccc45)C3C[C@H]12` (stereo partly drawn)?
Vaccinia mCherry: -13%; Vaccinia Venus: -2%

From PubChem BioAssay
